Results on three compounds are retold here after PubChem BioAssay AID1573 (National Center for Advancing Translational Sciences (NCATS), 2009).

Records with an inconclusive call do not appear. A number with no mark means an inactive call. The source made the active and inactive calls. Calls follow the shape of the dose curve; as a rule, active = well fitted inhibition curve with a large enough effect; inconclusive = small, poorly fitted or top-dose-only effect; inactive = no such curve, though single readings can be large or run the other way.

The test deals with Thyroid hormone receptor beta (Homo sapiens) (UniProt P10828). Put plainly: Concentration Response Confirmation Assay for Inhibitors of the Interaction of Thyroid Hormone Receptor and Steroid Receptor Coregulator 2. As to conditions: TRb LBD + Texas Red SRC2 peptide, fluorescence polarization, 5 h; series mostly up to 92.2 µM; activity, negative = inhibition: at the top concentration. The source says: NIH Molecular Libraries Probe Production Network [MLPCN] NIH Chemical Genomics Center [NCGC] MLPCN Grant: DK058080 Assay Provider: R. Kip Guy, St. Jude Children's Research Hospital NCGC Assay Overview: Thyroid receptor (TR) regulates many homeostatic processes including basal metabolism, cardiovascular function, body weight, and lipid trafficking. TR modulators are potential therapeutics for obesity and hyperlipidemias but current thyroid analogs have undesirable side effects, particularly cardiac stimulation. To identify inhibitors that specifically prevent the interaction of TR with the steroid receptor coregulator 2 (SRC2), a fluorescence polarization assay was screened. This assay detects interaction of the ligand-binding domain of human TRb with a Texas Red labeled SRC2 peptide, corresponding to a 20 amino acid region of the nuclear receptor interaction domain (Arnold et al., 2006). Small molecule inhibitors that block the interaction of TR and SRC2 are detected by a decrease in fluorescence polarization. This assay is a confirmation assay for AID 1469. Arnold, L. A.; Estebanez-Perpina, E.; Togashi, M.; Shelat, A.; Ocasio, C. A.; McReynolds, A. C.; Nguyen, P.; Baxter, J. D.; Fletterick, R. J.; Webb, P.; Guy, R. K. A high-throughput screening method to identify small molecule inhibitors of thyroid hormone receptor coactivator binding. Sci STKE 2006, p 13.
Chain of Thyroid hormone receptor beta (Homo sapiens) (P10828 whole entry, looked up, the tested form may be a part): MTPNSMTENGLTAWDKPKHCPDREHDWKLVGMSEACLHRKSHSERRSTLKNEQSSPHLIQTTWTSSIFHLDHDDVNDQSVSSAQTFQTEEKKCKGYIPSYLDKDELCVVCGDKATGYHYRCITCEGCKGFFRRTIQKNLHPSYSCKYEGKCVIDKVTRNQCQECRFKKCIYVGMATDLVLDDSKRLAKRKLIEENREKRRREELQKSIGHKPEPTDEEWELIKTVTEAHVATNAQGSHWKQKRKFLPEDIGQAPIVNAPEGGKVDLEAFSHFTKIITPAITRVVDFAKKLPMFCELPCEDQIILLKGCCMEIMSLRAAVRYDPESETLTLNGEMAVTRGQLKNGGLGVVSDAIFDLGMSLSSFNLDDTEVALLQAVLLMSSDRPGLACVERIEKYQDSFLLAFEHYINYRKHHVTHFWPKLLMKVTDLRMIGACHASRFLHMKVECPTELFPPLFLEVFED
NCGC Assay Protocol Summary: For screening, 5 uL/well 0.6 uM TRb and 20 nM SRC2 Texas Red in protein buffer (20mM Tris hydrochloride, 100mM NaCl, 10% glycerol, 1mM EDTA, 0.01% NP-40, 1mM DTT, 1uM T3 and 5% DMSO) was dispensed into black solid 1536-well plates (Grenier) using a solenoid-based dispenser. […] The plates were read by an Envision (Perkin Elmer) to detect fluorescence polarization of SRC2 Texas Red (555 nm excitation and 632 nm emission). […] Keywords: NIH Roadmap, MLPCN, MLI, MLSMR, qHTS, NCGC, qHTS, thyroid hormone receptor, steroid receptor coactivator, fluorescence polarization
Background: In fluorescence polarisation assays a small probe gives low polarisation when free and higher when bound to something large.
For `CCn1nc(-c2cccs2)nc2c(=O)n(C)c(=O)nc1-2`, the “activity, negative = inhibition” value was -10.7%.
Turning to `CN1CC[C@@]2(C)c3cc(O)ccc3N(C)C2O1` (stereo partly drawn), the Potency is 25.1 µM (active).
As for `COP(=S)(OC)Oc1ccc([N+](=O)[O-])cc1`, the Potency is 25.1 µM (active).
